Results reported in PubChem BioAssay (NCI).
About 83,000 compounds went through this panel and 20% of them were active in at least one assay; those are over-represented in the sample as a whole.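 In brief: 96-well plates, 48 h treatment, single concentration, percent growth endpoint.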 A number with no mark means an inactive call. Active and inactive are the calls of the source. Rule for the calls: active = growth percent below 10; inactive = the rest.

How the values were obtained:
Experiment in all cases: NCI-60 one-dose screen, 48 h (100 = growth as untreated, 0 = no growth, -100 = all killed)
SK-MEL-2 melanoma = settings: 10 µM unless noted
EKVX NSCLC = settings: 10 µM unless noted
SN12C renal = settings: 10 µM unless noted
UO-31 renal = settings: 10 µM unless noted
TK-10 renal = settings: 10 µM unless noted
ACHN renal = settings: 10 µM unless noted
A498 renal = settings: 10 µM unless noted
CCRF-CEM leukemia = settings: 10 µM unless noted
MOLT-4 leukemia = settings: 10 µM unless noted
SR leukemia = settings: 10 µM unless noted
RPMI-8226 leukemia = settings: 10 µM unless noted
OVCAR-8 ovarian = settings: 10 µM unless noted
OVCAR-5 ovarian = settings: 10 µM unless noted
OVCAR-4 ovarian = settings: 10 µM unless noted
SK-OV-3 ovarian = settings: 10 µM unless noted
IGROV1 ovarian = settings: 10 µM unless noted
OVCAR-3 ovarian = settings: 10 µM unless noted
HS 578T breast = settings: 10 µM unless noted
NCI/ADR-RES ovarian = settings: 10 µM unless noted
CAKI-1 renal = settings: 10 µM

| Compound | growth (SK-MEL-2 melanoma) | growth (EKVX NSCLC) | growth (SN12C renal) | growth (UO-31 renal) | growth (TK-10 renal) | growth (ACHN renal) | growth (A498 renal) | growth (CCRF-CEM leukemia) | growth (MOLT-4 leukemia) | growth (SR leukemia) | growth (RPMI-8226 leukemia) | growth (OVCAR-8 ovarian) | growth (OVCAR-5 ovarian) | growth (OVCAR-4 ovarian) | growth (SK-OV-3 ovarian) | growth (IGROV1 ovarian) | growth (OVCAR-3 ovarian) | growth (HS 578T breast) | growth (NCI/ADR-RES ovarian) | growth (CAKI-1 renal) [%] |
| --- | --- | --- | --- | --- | --- | --- | --- | --- | --- | --- | --- | --- | --- | --- | --- | --- | --- | --- | --- | --- |
| CC[C@@](C)(NC(=O)C(C)(C)NC(=O)[C@@H](NC(=O)[C@@H]1CCCN1C(=O)C(C)(C)NC(=O)[C@H](CC(C)C)NC(=O)CNC(=O)C(C)(C)NC(=O)[C@@H](NC(=O)C(C)(C)NC(=O)[C@H](CCC(N)=O)NC(=O)[C@H](C)NC(=O)C(C)(C)NC(=O)[C@H](C)NC(=O)C(C)(C)NC(=O)[C@H](C)NC(=O)C(C)(C)NC(C)=O)C(C)C)C(C)C)C(=O)N[C@@H](CCC(N)=O)C(=O)N[C@@H](CCC(N)=O)C(=O)N[C@H](CO)CC1CCCCC1 | -21.9% [5 µM] (active) | 65.6% [5 µM] | 9.8% [5 µM] (active) | 91.1% [5 µM] | 88.3% [5 µM] | 107% [5 µM] | 39.7% [5 µM] | 27.4% [5 µM] | 21% [5 µM] | 27.7% [5 µM] | -16.2% [5 µM] (active) | 87.7% [5 µM] | 19.9% [5 µM] | 58% [5 µM] | 18.5% [5 µM] | 42.1% [5 µM] | 19.2% [5 µM] | 46.6% [5 µM] | 101% [5 µM] |  |
| CC[C@@](C)(NC(=O)C(C)(C)NC(=O)[C@@H](NC(=O)[C@@H]1CCCN1C(=O)C(C)(C)NC(=O)[C@H](CC(C)C)NC(=O)CNC(=O)C(C)(C)NC(=O)[C@@H](NC(=O)C(C)(C)NC(=O)[C@H](CCC(N)=O)NC(=O)[C@H](C)NC(=O)C(C)(C)NC(=O)[C@H](C)NC(=O)C(C)(C)NC(=O)[C@@H]1CCCN1C(=O)C(C)(C)NC(C)=O)C(C)C)C(C)C)C(=O)N[C@@H](CCC(N)=O)C(=O)N[C@@H](CCC(N)=O)C(=O)N[C@H](CO)Cc1ccccc1 | -9.91% [4.25 µM] (active) | 71.6% [4.25 µM] | 12.8% [4.25 µM] | 89.5% [4.25 µM] | 90% [4.25 µM] | 107% [4.25 µM] | 54.9% [4.25 µM] | 35.6% [4.25 µM] | 8.53% [4.25 µM] (active) | 22.2% [4.25 µM] | -10.5% [4.25 µM] (active) | 94.5% [4.25 µM] | 44.9% [4.25 µM] | 59.2% [4.25 µM] | 31.3% [4.25 µM] | 42.6% [4.25 µM] |  | 52.1% [4.25 µM] | 100% [4.25 µM] |  |
| COc1cc(CNC(=O)Cc2ccccc2[N+](=O)[O-])ccc1OCC(=O)NO | 104% | 100% | 99.5% | 83.1% | 122% | 103% |  | 102% | 107% | 97.4% | 118% | 101% |  | 116% | 107% | 108% | 126% | 108% |  | 90.4 |
| Cc1cc(Cl)cc(NS(=O)(=O)c2ccc(-c3cnc(C4CC4)o3)cc2)c1 | 78.1% | 39.4% | 39.6% | 43.8% | 83.5% | 46.1% |  | 18.6% | 25.9% | 27.1% |  | 38.7% | 43.6% | 66.2% | 72.8% |  | -24.3% (active) | 35.6% | 10.1% | 37.1 |
| COc1ccc(/C=C/C(=O)c2nnn(-c3ccc(Br)cc3)c2C)cc1OC | 88.6% | 62.3% | 80.2% | 66.7% | 95.4% | 86% |  | 66.4% | 78.4% | 52.6% | 10.5% | 82.7% | 94.1% | 71.6% |  | 69.2% | 52.9% | 92.5% | 59.3% | 83.4 |
| O=C(Nc1cccc(Cl)c1)Nc1nc2ccc(-c3cccc4ccccc34)cc2s1 | 82.6% | 56.4% | 53% | 47.4% | 74.7% | 40.3% |  | 40.4% | 41.5% | 90% |  | 42.9% | 84% | 20.4% | 66.8% | 55.2% | 13.5% | 72.9% |  | 37.9 |
| CCC(C)[C@H]1OC(=O)[C@H](C(C)C)N(C)C(=O)[C@@H](C(C)C)OC(=O)[C@H](C(C)C)N(C)C(=O)[C@@H](C(C)CC)OC(=O)[C@H](C(C)C)N(C)C1=O (stereo not given in full) | -14.6% (active) | 20.5% | 4.12% (active) | -13.6% (active) | -8.95% (active) | 7.98% (active) | -2.54% (active) | 9.05% (active) | -24.2% (active) | 7.44% (active) | -19.5% (active) | 11.6% | 13.4% | 10.5% | -15.3% (active) | 25.8% | 18.3% | 32.9% | 2.47% (active) |  |
